HCMV inh: inhibitors of human cytomegalovirus; 410,000 tested, 4.5% active; activity change, negative = inhibition, % at 57.5 µM; AID 1259415; HFF cells, HCMV-luciferase reporter, 72 h; active compounds read low; in the data active = activity change below about -60%; inconclusive = no clear call, values can overlap the other calls; inactive = above about -39%; also: % is scaled to controls: 0 for no effect and ±100 for the full control effect
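After 16 h attachment at 37C, HFF cells received test compound and HCMV-luciferase (1 PFU/cell); reporter luminescence read 72 h later, data normalized against buffer-only and known inhibitor Salinomycin.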
Pf growth 96h: P. falciparum growth inhibition at 96 hour, primary screen for plastid delayed-death inhibitors. P. falciparum luciferase reporter growth, 96 h. Potency, µM (top dose mostly 28.7 µM), for the others: at the top dose activity change, negative = inhibition, actives largely listed as inhibitors. 320,000 tested, 6.9% active. AID 504834; also: potency is read from the fitted curve at half-maximal effect; % is scaled to controls: 0 for no effect and ±100 for the full control effect
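P. falciparum expressing integrated firefly luciferase, in erythrocytes at 2% hematocrit, 0.05% parasitemia, incubated with compounds 96 h at 37 C, 5% CO2. Growth inhibition read as loss of luminescence; two-generation exposure targets delayed-death apicoplast inhibitors.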
CHX counter: counter-screen for Shiga toxin inhibitors: cycloheximide protein synthesis inhibition | cell reporter, cycloheximide protein synthesis inhibition counterscreen | max response, % | 300,000 tested, 12% active; in the data active = max response mostly above about 13%, no sharp cut-off; inactive = mostly below about 14%; also: read at 38.3 µM for the half of the compounds with a filed dose; 0% is about no effect
Pf growth 48h: P. falciparum growth inhibition at 48 hours (one generation). P. falciparum luciferase growth in erythrocytes, 48 h. Potency, µM (series often up to 28.7 µM), for inactives: at the top dose activity change, negative = inhibition, hits mostly inhibitors. 310,000 tested, 5.9% active. AID 504832; also: potency is read from the fitted curve at half-maximal effect; % is scaled to controls: 0 for no effect and ±100 for the full control effect
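Luciferase-expressing parasites in RBCs, 2% Hct / 0.1% parasitemia final; RPMI 1640 + 0.5% Albumax; 37 C, 5% CO2, one generation; luminescence read-out, lower signal = inhibition.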
HCV inhibitor: blocks hepatitis C virus; Huh7.5.1 HCVcc-Cre infection, luciferase reporter, 44 h; Potency, µM (titrated, usually from 41.8 µM), for the others: top-dose activity change, negative = inhibition, actives largely listed as inhibitors; 340,000 tested, 3.4% active; AID 651820; also: potency is read from the fitted curve at half-maximal effect; % is scaled to controls: 0 for no effect and ±100 for the full control effect
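Compounds are dispensed onto cells plated 4 h earlier at 1,000 per well, with HCVcc-Cre virus (about 0.5 moi) added next. Following 44 h of culture, luminescent signal is measured for 15 sec after 15 min with substrate at room temperature.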
Shiga inhibitor: inhibitors of Shiga toxin in Vero cells. Vero cells, Shiga toxin protein synthesis inhibition reporter. inhibition, % at 38.7 µM. 290,000 tested, 9.2% active; in the data active = inhibition mostly above about 28%, no sharp cut-off; inactive = mostly below about 43%; also: 0% is about no effect
* = called active by the depositor; ? = inconclusive; nt = not tested or not shown; [ ] = another dose, or the depositor's remark. Rows were chosen to be rich in hits. Some 21% of all compounds tested hit in one or more screens of this group. Unless noted, calls follow the shape of the dose curve; as a rule, active = well fitted inhibition curve with a large enough effect; inconclusive = small, poorly fitted or top-dose-only effect, or another doubt; inactive = no such curve, though single readings can be large or run the other way.

SMILES	HCMV inh	Pf growth 96h	CHX counter	Pf growth 48h	HCV inhibitor	Shiga inhibitor
CC(=O)Nc1ccc(/C=N/NC(=S)NC(C)C)cc1	23	-13%	-3	?	-21%	2
O=C1C2CCCN2c2ccc(S(=O)(=O)N3CCOCC3)cc2N1Cc1ccccc1F (stereo unspecified)	nt	12µM*	-4	?	-3%	-8
CCOc1ccccc1N(C(=O)CNS(=O)(=O)c1ccccc1)C(CC)C(=O)NCc1ccco1 (stereo unspecified)	64	7.4µM*	7	nt	6%	7
CNC(=S)N/N=C/c1c(C(=O)OC)cnn1-c1ccc(F)cc1F	-13	?	-2	-3%	-10%	2
COc1ccc2c(c1OC)c(=O)n1c3ccc(OC(C)C(=O)NCCCN4CCOCC4)cc3c3ccnc2c31 (stereo unspecified)	nt	4.1µM*	-2	3.7µM*	?	-7
O=C(/C=C/c1ccccc1)NC1CCCc2ccccc21 (stereo unspecified)	nt	?	12	?	nt	-7
CN1C2CCC1CC(NC(=O)CSCc1ccc(Cl)cc1Cl)C2 (stereo unspecified)	-9	13µM*	-2	?	?	6
CCOC(=O)c1c(NC(=O)CN2CCCCC2)sc2c1CCC(C=O)=C2Cl	14	-66%	-4	1%	2.2µM*	-11
CC(=O)Nc1ccc(SCC(=O)NC(=O)c2ccc(S(=O)(=O)N(C)C)cc2)cc1	128	nt	nt	nt	-4%	nt
CCNc1ccc(N=Nc2c(C)n(C)n(-c3ccccc3)c2=O)cc1	23	?	21*	15%	-13%	40
CCOc1ccc(N2C(=O)C(CC(=O)Nc3ccc(F)cc3)N(Cc3ccccn3)C2=S)cc1 (stereo unspecified)	-26	?	-8	?	12%	-9
CC(C)c1ccc(Nc2c(-c3ccc(N4CCOCC4)cc3)nc3ncccn23)cc1	0	nt	nt	nt	nt	nt
Cc1nn2c(=O)cc(COC(=O)c3cccc(NC(=O)c4ccc(C(C)(C)C)cc4)c3)nc2s1	-27	nt	nt	nt	nt	nt
COc1cccc(NC(=O)COc2ccc(C)cc2)c1	56	?	37*	187%	-12%	63*
CC1CCc2c(C(=O)NCc3ccco3)csc2C1 (stereo unspecified)	?	48%	17*	103%	?	48
CC(=O)c1ccc(NC(=O)/C=C/c2ccc(C)o2)cc1	38	nt	nt	nt	nt	nt
C=CCN(c1ccc(C(=O)NC(C)C)cc1)S(C)(=O)=O	41	nt	1	17%	3%	-26
COc1ccc(NC2=C(c3ccc(OC)cc3)C(=O)c3ccccc32)cc1	-36	?	-2	0.66µM*	3%	-4
CC1=CC(C/C(C)=C/COc2ccc3ccc(=O)oc3c2)OC1=O (stereo unspecified)	-2	33%	16*	-7%	-28%	24*
O=C(O)c1cccc2c1Cc1cc([N+](=O)[O-])ccc1-2	-97*	nt	nt	nt	5%	nt
O=C(NNC(=O)C12CC3CC(CC(C3)C1)C2)[C@@H]1C[C@H]1c1ccccc1	-29	?	26*	5%	18%	46*
COc1ccc(C2CC(c3ccccc3)=NN2c2ccc(Cl)c(C(=O)O)c2)cc1 (stereo unspecified)	10	?	26*	-1%	19%	45*
COC(=O)C1=C(C)N(Cc2ccccc2)C(=NCc2cc(OC)c(OC)c(OC)c2)N[C@H]1CCc1ccccc1	21	?	-5	13µM*	?	-1
Cc1ccc(CNS(=O)(=O)c2ccc([N+](=O)[O-])cc2)cc1	5	-29%	3	0%	-15%	nt
COc1ccc(C(CC(=O)N2CCCC2)c2c(OC)cc(OC)c3ccc(=O)oc23)cc1 (stereo unspecified)	-22	?	-3	?	2.8µM*	-12
SMILES	HCMV inh	Pf growth 96h	CHX counter	Pf growth 48h	HCV inhibitor	Shiga inhibitor
OCCNc1ncnc2c1c(-c1ccccc1)c(-c1ccccc1)n2Cc1ccco1	-63*	-15%	-3	nt	?	-4
CCOc1ccc(Br)cc1C(=O)N/N=C/c1cccnc1	-15	?	4	-1%	?	-4
Cc1nc(C#N)c(N/N=C/c2cccc(Cl)c2)o1	4	36%	36*	108%	-10%[8.37 µM]	54*
COC(=O)C1=C[C@@H](C(=O)OC)[C@@H]2C3=C(C(=O)[C@@]2(C)NC(=O)c2ccccc2)[C@H](C)n2c(=O)n(C)c(=O)n2[C@@H]3C1	11	nt	nt	nt	?	nt
CCOc1ccc(S(N)(=O)=O)cc1-c1nc2c(C(C)(C)C)nn(C)c2c(=O)[nH]1	-33	?	-4	?	?	-6
Cc1ccc(CNC(=O)c2sc3ncnc(N(C)C4CCCCC4)c3c2C)cc1	-33	nt	nt	nt	nt	nt
CCN(CC(=O)Nc1c(F)cccc1F)C(=O)Cc1csc(-c2ccc(OC)c(OC)c2)n1	-2	-5%	nt	0%	-10%	nt
Fc1ccccc1-c1nc(-c2ccncc2)no1	17	-23%	24*	172%	0%	41*
CCOC(=O)c1ccc(NC(=O)NC2CC3CCC(C2)N3Cc2nnnn2C(C)(C)C)cc1 (stereo unspecified)	-20	-13%	2	2.1µM*	-15%	22
Cc1ccc(CNc2nc3c(S(=O)(=O)c4ccccc4)nnn3c3ccsc23)cc1	29	nt	nt	nt	nt	nt
Cc1cccc(NC(=O)CSc2nnc(-c3cccs3)o2)c1	53	nt	nt	nt	nt	nt
Cc1noc(C)c1S(=O)(=O)N(CC(=O)O)c1ccc2c(c1)OCO2	29	5.9µM*	-2	44%	8%	-16
CN(C)S(=O)(=O)c1ccc(N2CCN(S(=O)(=O)c3ccc(F)cc3)CC2)c(Cl)c1	12	8.3µM*	2	7.4µM*	?	1
COP(=O)(OC)c1nc(-c2cccc3ccccc23)oc1NCc1ccccc1	-13	?	1	?	3%	-4
O=C(Nc1ccc(N2C(=O)CCC2=O)cc1Cl)c1cccs1	-30	26%	11	21%	10%	10
COc1ccc(-n2c(SCC(=O)Nc3ccccc3C)nc(O)c(Cc3ccccc3)c2=O)cc1	7	?	8	-14%	8%	-4
O=C(CSc1nc2ccccc2c(=O)n1-c1ccccc1)NCc1ccco1	-14	-2%	42*	0%	2%	41
CCOc1ccccc1CNCc1ccc(F)cc1	?	19%	-2	6%	-6%	7
C/C(=N\NC(=O)c1cccc(O)c1)c1ccc(NC(=O)Cc2ccccc2)cc1	109	-13%	34*	2%	-27%	69*
O=C1C(Nc2ccccc2)=CC(c2ccc(O)cc2)N1c1ccccc1 (stereo unspecified)	5	?	28*	6%	-29%	45*
COc1ccc(-c2c(C)nn3c(-c4ccccc4)cc(-c4ccccc4)nc23)cc1OC	9	nt	7	nt	nt	2

High-throughput results deposited in PubChem BioAssay by National Center for Advancing Translational Sciences (NCATS).
